According to PubChem BioAssay AID624405 (Broad Institute, 2012):
Screen size: about 1,900 compounds; about 250 (13%) were called active. Inconclusive results (about 4%) are left out.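 How the source made its calls: active means fitted curve reaches 40% rescue activity at or below the top valid dose, in every test run; inconclusive means test runs disagree, some active and some inactive; inactive means every run misses the threshold or moves the wrong way.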 A selection follows. Measured potencies and affinities stand elsewhere.

Assay: suppressors of statin myotoxicity in myotubes, dose response, cell-based, C2C12 myotubes, ATP luminescence, cherry pick (AID 624405);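 further: myotubes are challenged with simvastatin at 10 µM to lower ATP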
Conditions: C2C12 myotubes + simvastatin, 48 h, scaled: DMSO wells 0, geranylgeraniol wells 100; series mostly up to 19.5 µM

SMILES	outcome
C[C@@H]1CN([C@@H](C)CO)C(=O)c2cc(C#CC3CCCCC3)cnc2O[C@@H]1CN(C)C(=O)C1CCCCC1	inactive
CSc1nncn1/N=C/c1ccc2c(c1)OCO2	inactive
COc1cccc(-c2cnc3c(c2)C(=O)N([C@H](C)CO)C[C@H](C)[C@H](CN(C)C(=O)Nc2cccc4ccccc24)O3)c1	inactive
COc1cc(C(=O)Oc2cccc(C)c2)cc(OC)c1OC	inactive
O=C(c1cccs1)N1CCN(C2CCN(Cc3ccccc3)CC2)CC1	inactive
COc1cc(S(=O)(=O)N2CCN(C(=O)c3ccccc3F)CC2)c(OC)cc1NC(C)=O	inactive
Cc1ccc(S(=O)(=O)N2CCCSCC2)cc1	inactive
COc1ccc(CN2CCN(C(=O)c3cccs3)CC2)cc1Br	inactive
Cc1noc(N)c1C(=O)Nc1ccc(F)c(Cl)c1	inactive
Cc1nnc(Sc2nc3c(c(=O)n(C)c(=O)n3C)n2Cc2ccccc2Cl)s1	inactive
O=C1CCCC2=C1C(c1cccs1)Nc1ccc3ncccc3c12 (stereo unspecified)	inactive
CCCSc1nnc(CN2CCOCC2)n1C	inactive
CCCNC(=O)C(=O)c1cccn1-c1ccsc1C(=O)OC	inactive
CCOC(=O)c1ccc(NC(=O)N2CCCCC2)cc1	inactive
C[C@H](CO)N1C[C@H](C)[C@H](CN(C)C(=O)Nc2ccc3c(c2)OCO3)OCCCC[C@H](C)Oc2ccc(NS(=O)(=O)c3ccc(F)cc3)cc2C1=O	inactive
Cc1ccc(CN2CCC(C(=O)NCCC(C)C)CC2)o1	inactive
COc1ccc(S(=O)(=O)Nc2cccc3c2O[C@@H](CN(C)C(=O)Nc2ccc(F)cc2)[C@@H](C)CN([C@@H](C)CO)C3=O)cc1	inactive
Cc1ccc(S(=O)(=O)N(C)C[C@@H]2Oc3c(NC(=O)Nc4ccccc4)cccc3C(=O)N([C@@H](C)CO)C[C@H]2C)cc1	inactive
Cc1ccc(S(=O)(=O)N(C)C[C@H]2Oc3c(NC(=O)Nc4ccccc4)cccc3C(=O)N([C@H](C)CO)C[C@@H]2C)cc1	inactive
Cc1ccc(S(=O)(=O)N(C)C[C@H]2Oc3c(NC(=O)Nc4ccccc4)cccc3C(=O)N([C@@H](C)CO)C[C@@H]2C)cc1	inactive
COc1ccc(S(=O)(=O)Nc2cccc3c2O[C@H](CN(C)C(=O)Nc2ccc(F)cc2)[C@@H](C)CN([C@H](C)CO)C3=O)cc1	inactive

SMILES	outcome
COc1ccc(S(=O)(=O)Nc2cccc3c2O[C@@H](CN(C)C(=O)Nc2ccc(F)cc2)[C@@H](C)CN([C@H](C)CO)C3=O)cc1	inactive
CN1C(=O)c2cc(NC(=O)c3ccc(F)c(F)c3)ccc2OC[C@H]2O[C@@H](CC(=O)Nc3ccc4c(c3)COC4)CC[C@@H]21	inactive
CCSc1nc2sc3c(c2c(=O)n1-c1ccc(OC)cc1)CCN(C)C3	inactive
COCCNC(=O)c1nn(-c2cc(OC)cc(OC)c2)c(=O)c2ccccc12	inactive
COc1ccc(S(=O)(=O)N(CC(C)C)CC(C)C)c2cccnc12	inactive
Cc1cccc(NC(=O)COc2ccc3oc4c(c3c2)CCCC4)n1	inactive
CO[C@H]1CC[C@@H]2CCOc3ccc(C#N)cc3C(=O)N(C)C[C@@H](OC)[C@@H](C)C(=O)N(C)C[C@H]1O2	inactive
C[C@@H]1CN([C@H](C)CO)C(=O)c2cc(NS(=O)(=O)c3cccs3)ccc2O[C@@H](C)CCCCO[C@@H]1CN(C)Cc1ccc(C(F)(F)F)cc1	inactive
O=C(CSc1nnnn1-c1cccc2c1CCCC2)N1CCCCC1	inactive
Cc1ccc(NC(=O)c2cccc(OCc3c(C)noc3C)c2)cc1	inactive
COCCNC(=O)Nc1ccc2nc(-c3cccs3)c(-c3cccs3)nc2c1	inactive
COc1ccc(NC(=O)CSc2nccc(C)n2)cc1	inactive
O=C(CSc1nnc(CNc2ccc(F)cc2)n1Cc1ccccc1)N1CCOCC1	inactive
Cc1ccc(NC(=O)CCNS(=O)(=O)c2ccc3[nH]c(=O)oc3c2)cc1F	inactive
C[C@@H]1CN([C@H](C)CO)C(=O)c2cc(C#CC3CCCCC3)cnc2O[C@H]1CN(C)C(=O)C1CCCCC1	inactive
CCOC(=O)c1cccc(NC(=O)C2CCCO2)c1 (stereo unspecified)	inactive
Cc1ccc(C2C=C(c3ccccc3OC(F)F)Nc3ncnn32)cc1 (stereo unspecified)	inactive
CNC(=O)CC(=O)Nc1ccccc1C(=O)O	inactive
O=c1c2c3c(sc2nc2n1CCCS2)CCCC3	inactive
C=CCOC(=O)c1ccc(-n2cncn2)nc1	inactive
CCC(C(=O)Nc1ccccc1-c1ccccc1)c1ccccc1 (stereo unspecified)	inactive

SMILES	outcome
CCOCCc1nnc(NC(=O)C(CC)c2ccccc2)s1 (stereo unspecified)	inactive
C[C@@H]1CN([C@H](C)CO)C(=O)Cc2cc(NS(=O)(=O)c3cccs3)ccc2O[C@@H]1CN(C)Cc1ccc(-c2ccccc2)cc1	inactive
Cc1ccc(S(=O)(=O)Nc2ccc3c(c2)CC(=O)N([C@H](C)CO)C[C@@H](C)[C@H](CN(C)Cc2ccc(-c4ccccc4)cc2)O3)cc1	inactive
COc1ccc(S(=O)(=O)Nc2ccc3c(c2)CC(=O)N([C@H](C)CO)C[C@@H](C)[C@H](CN(C)Cc2ccccc2)O3)cc1	inactive
C[C@H]1CN([C@@H](C)CO)C(=O)Cc2cc(NS(=O)(=O)c3cn(C)cn3)ccc2O[C@@H]1CN(C)Cc1ccc(-c2ccccc2)cc1	inactive
Cc1ccc(S(=O)(=O)Nc2ccc3c(c2)CC(=O)N([C@@H](C)CO)C[C@@H](C)[C@H](CN(C)Cc2ccc(Oc4ccccc4)cc2)O3)cc1	inactive
C[C@@H]1CN([C@@H](C)CO)C(=O)Cc2cc(NS(=O)(=O)c3ccc(F)cc3)ccc2O[C@H]1CN(C)Cc1ccc(-c2ccccc2)cc1	inactive
COc1ccc(CN(C)C[C@H]2Oc3ccc(NS(=O)(=O)c4ccccc4)cc3CC(=O)N([C@@H](C)CO)C[C@@H]2C)cc1	inactive
COc1ccc(CN(C)C[C@@H]2Oc3ccc(NS(=O)(=O)c4ccc(C)cc4)cc3CC(=O)N([C@H](C)CO)C[C@H]2C)cc1	inactive
COc1ccc(CN(C)C[C@H]2Oc3ccc(NS(=O)(=O)c4ccc(F)cc4)cc3CC(=O)N([C@@H](C)CO)C[C@@H]2C)cc1	inactive
COC(=O)CCC(=O)Nc1sc(C)c(C)c1C(N)=O	inactive
C[C@@H]1CCCCO[C@@H](CN(C)C(=O)C2CCCCC2)[C@H](C)CN([C@@H](C)CO)C(=O)c2cc(NS(=O)(=O)c3ccccc3)ccc2O1	inactive
COc1ccc(CN2[C@@H]3CNc4ccccc4[C@@H]3[C@@H]2CO)cc1	inactive
C[C@@H]1CCCCO[C@H](CN(C)C(=O)NC2CCCCC2)[C@H](C)CN([C@@H](C)CO)C(=O)c2cc(NC(=O)Nc3cccc4ccccc34)ccc2O1	inactive
C[C@H](CO)N1C[C@H](C)[C@@H](CN(C)Cc2ccc(Oc3ccccc3)cc2)Oc2ccc(NC(=O)Cc3cn(C)c4ccccc34)cc2CC1=O	inactive
O=C(OCC(=O)N1CCOCC1)c1ccccc1SCC(=O)N1CCCC1	inactive
C[C@H](CO)N1C[C@H](C)[C@@H](CN(C)Cc2ccc(C(F)(F)F)cc2)Oc2ccc(NS(=O)(=O)c3cccs3)cc2CC1=O	inactive
CC(=O)N1CCN(c2nnnn2-c2ccccc2)CC1	inactive
COCc1cc(C)nc(N2CCN(Cc3ccccc3)CC2)c1C#N	inactive
COc1ccc(S(=O)(=O)Nc2ccc3c(c2)C(=O)N([C@@H](C)CO)C[C@@H](C)[C@H](CN(C)C(=O)c2ccccc2)OCCCC[C@@H](C)O3)cc1	inactive
COc1ccc2[nH]c(=O)c(CN(CCc3ccccc3)C(C)=O)cc2c1	inactive

SMILES	outcome
COc1ccc2[nH]c(=O)c(CNc3ccc(C)c(C)c3)cc2c1	inactive
CC(=O)N1C=CN(C(C)=O)C(c2cn(C)c3ccccc23)C1c1cn(C)c2ccccc12 (stereo unspecified)	inactive
Cc1cc(C)nc(NC(=NCCc2c[nH]c3ccccc23)NC(=O)c2ccco2)n1	inactive
O=C(Cc1coc(-c2ccc(F)cc2)n1)Nc1ccccc1	inactive
CCCCCNC(=O)C1CC=CCC1C(=O)O (stereo unspecified)	inactive
C[C@@H]1CN([C@H](C)CO)C(=O)Cc2cc(NC(=O)CCCCCC(=O)Nc3ccccc3N)ccc2O[C@H]1CN(C)CC1CCCCC1	inactive
C[C@H]1CN([C@@H](C)CO)C(=O)Cc2cc(NC(=O)CCCCCC(=O)Nc3ccccc3N)ccc2O[C@@H]1CN(C)CC1CCCCC1	inactive
COc1ccc(S(=O)(=O)N(C)C[C@@H]2OCCCC[C@H](C)Oc3ccc(NC(=O)Nc4ccc(C(F)(F)F)cc4)cc3C(=O)N([C@@H](C)CO)C[C@@H]2C)cc1	inactive
OC[C@H]1[C@@H]2c3ccccc3NC[C@@H]2N1Cc1ccccc1Cl	inactive
CCOc1ccccc1OCCOc1ccccc1CC	inactive
COc1ccc(NC(=O)N(C)C[C@@H]2OCCCC[C@@H](C)Oc3ccc(NS(=O)(=O)c4c(C)noc4C)cc3C(=O)N([C@H](C)CO)C[C@H]2C)cc1	inactive
C[C@@H]1CN([C@@H](C)CO)C(=O)c2cc(NC(=O)Cc3cn(C)c4ccccc34)ccc2O[C@H]1CN(C)S(=O)(=O)c1cccs1	inactive
CC(C)(C)c1cc(C(F)(F)F)c(C#N)c(=O)[nH]1	inactive
C=CCn1c(COc2ccc(Cl)cc2)nnc1SCC(=O)c1c(N)n(C)c(=O)n(C)c1=O	inactive
COc1ccc(S(=O)(=O)Nc2ccc3c(c2)CC(=O)N([C@H](C)CO)C[C@@H](C)[C@@H](CN(C)Cc2ccc(C(F)(F)F)cc2)O3)cc1	inactive
CCOC(=O)C1CCN(C=Nc2cc(C)on2)CC1	inactive
COc1ccc(S(=O)(=O)Nc2ccc3c(c2)C(=O)N([C@@H](C)CO)C[C@H](C)[C@@H](CN(C)S(=O)(=O)c2ccc(F)cc2)OCCCC[C@H](C)O3)cc1	inactive
NC(=O)C1CCN(Cc2nc3cc(Cl)ccc3c(=O)[nH]2)CC1	inactive
